Source: PubChem BioAssay (NCI)
About 79,000 compounds went through this panel and 15% of them were active in at least one assay; those are over-represented in the sample as a whole. Values without a mark were called inactive. Activity calls are given as the source filed them. Cut-off read from the data, not from the text of the source: active = growth inhibition above about 70%; inactive = the rest.

Columns and labels:
[1] = NCI Yeast Anticancer Drug Screen. Data for the rad52 strain (AID 147);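 note: 0% = growth of vehicle-treated control cultures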; details: S. cerevisiae rad52 mutant growth inhibition, hits give high values
Summary of the method: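 Read-out: growth inhibition versus vehicle-treated controls. Cells were a DNA repair-deficient yeast strain treated with compounds.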

[2] = NCI Yeast Anticancer Drug Screen. Data for the wt1 strain (AID 149);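 note: 0% = growth of vehicle-treated wt1 cultures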; details: S. cerevisiae wt1 strain (SPY 50644) growth inhibition, hits give high values
Summary of the method: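 Compounds are added to wt1 yeast cultures. Growth is then measured. Inhibition is expressed relative to vehicle-treated controls.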

[3] = NCI Yeast Anticancer Drug Screen. Data for the rad50EPP+ strain (AID 151);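 note: 0% = growth of vehicle-treated control cultures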; details: S. cerevisiae rad50 mutant strain, hits give high values
Summary of the method: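 Growth inhibition read against vehicle controls in rad50EPP+ yeast, a strain altered in DNA damage repair, after compound exposure.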

[4] = NCI Yeast Anticancer Drug Screen. Data for the mgt1 strain (AID 153); details: S. cerevisiae mgt1 mutant growth inhibition, hits give high values
Summary of the method: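 mgt1 yeast grown with test compound; read-out is growth inhibition versus vehicle-treated cultures.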

[5] = NCI Yeast Anticancer Drug Screen. Data for the rad50 strain (AID 155);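 note: 0% = growth of vehicle-only cultures of the same strain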; details: S. cerevisiae rad50 strain growth inhibition, hits give high values
Summary of the method: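 Inhibition values express reduced yeast growth in compound-treated cultures relative to vehicle-treated controls.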

[6] = NCI Yeast Anticancer Drug Screen. Data for the mec2-1 strain (AID 157); details: S. cerevisiae mec2-1 strain, hits give high values
Summary of the method: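 Yeast mec2-1 mutant treated with compound. Readout: growth inhibition vs vehicle controls.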

[7] = NCI Yeast Anticancer Drug Screen. Data for the rad14 strain (AID 159);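 note: 0% = growth of vehicle-treated control cultures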; details: S. cerevisiae rad14 strain growth inhibition, hits give high values
Summary of the method: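 A mutant yeast strain defective in DNA damage repair is treated with compound; inhibition of its growth is scored against untreated, vehicle-exposed cultures.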

[8] = NCI Yeast Anticancer Drug Screen. Data for the sgs1 mgt1 strain (AID 161);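 note: 0% = growth of cultures given vehicle only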; details: S. cerevisiae sgs1 mgt1 strain, hits give high values
Summary of the method: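 Mutant yeast exposed to compound; growth scored against vehicle-only wells.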

[9] = NCI Yeast Anticancer Drug Screen. Data for the CLN2oe strain (AID 163);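 note: 0% = growth of vehicle-only control cultures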; details: S. cerevisiae CLN2oe strain, hits give high values
Summary of the method: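 Read-out: yeast growth inhibition, expressed relative to vehicle-only controls. The strain bears an engineered cell-cycle alteration.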

[10] = NCI Yeast Anticancer Drug Screen. Data for the cln2 rad14 strain (AID 165);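 note: 0% = growth equal to vehicle treated cultures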; details: S. cerevisiae cln2 rad14 strain, hits give high values
Summary of the method: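 cln2 rad14 yeast strain; compound exposure; growth inhibition read vs vehicle controls.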

[11] = NCI Yeast Anticancer Drug Screen. Data for the bub3 strain (AID 167); details: S. cerevisiae bub3 mutant strain, hits give high values
Summary of the method: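 Steps: expose the mutant yeast strain to compound; grow alongside vehicle-treated cultures; measure growth; express inhibition against the vehicle cultures.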

[12] = NCI Yeast Anticancer Drug Screen. Data for the mlh1 strain (AID 171);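 note: 0% = growth of vehicle-treated control cultures of the same strain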; details: S. cerevisiae mlh1 strain growth inhibition, hits give high values
Summary of the method: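 Read-out: growth inhibition versus vehicle controls. Strain: engineered yeast with a defined DNA repair or cell cycle defect, compound-treated.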

[13] = NCI Yeast Anticancer Drug Screen. Data for the sgs1 strain (AID 173);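 note: 0% = growth of vehicle-only control cultures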; details: S. cerevisiae sgs1 mutant, hits give high values
Summary of the method: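 Read-out: yeast growth inhibition relative to vehicle controls, following compound exposure of a strain with a defined DNA repair/cell cycle alteration.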

[14] = NCI Yeast Anticancer Drug Screen. Data for the mlh1 rad18 strain (AID 175); details: S. cerevisiae mlh1 rad18 strain growth inhibition, hits give high values
Summary of the method: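 Yeast w/ defined DNA-repair lesions; compound exposure; growth vs vehicle controls → % inhibition.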

[15] = NCI Yeast Anticancer Drug Screen. Data for the rad18 strain (AID 177); details: S. cerevisiae rad18 mutant growth inhibition, hits give high values
Summary of the method: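 Readout: growth inhibition vs vehicle controls. Cells: genetically altered yeast strain, DNA repair defect.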

[16] = at 5.0 µM (retest, dose inferred, filed as 0.5)
[17] = at 50.0 µM (retest, dose inferred, filed as 5.0)

Structure (SMILES): COc1ccccc1/C=C1\Sc2scc(-c3cccc([N+](=O)[O-])c3)[n+]2C1=O
- growth inhibition ([1]; at 1.2 µM): 31%
- growth inhibition ([1]; at 3.7 µM): 80% (active)
- growth inhibition ([1]; at 11.0 µM): 98% (active)
- growth inhibition ([1]; at 33.0 µM): 97% (active)
- growth inhibition ([1]; at 100.0 µM): 93% (active)
- growth inhibition ([2]; at 1.2 µM): 33%
- growth inhibition ([2]; at 3.7 µM): 91% (active)
- growth inhibition ([2]; at 11.0 µM): 99% (active)
- growth inhibition ([2]; at 33.0 µM): 98% (active)
- growth inhibition ([2]; at 100.0 µM): 94% (active)
- growth inhibition ([3]; at 1.2 µM): 11%
- growth inhibition ([3]; at 3.7 µM): 80% (active)
- growth inhibition ([3]; at 11.0 µM): 95% (active)
- growth inhibition ([3]; at 33.0 µM): 96% (active)
- growth inhibition ([3]; at 100.0 µM): 88% (active)
- growth inhibition ([4]; at 1.2 µM): 63%
- growth inhibition ([4]; at 3.7 µM): 98% (active)
- growth inhibition ([4]; at 11.0 µM): 99% (active)
- growth inhibition ([4]; at 33.0 µM): 94% (active)
- growth inhibition ([4]; at 100.0 µM): 91% (active)
- growth inhibition ([5]; at 1.2 µM): 47%
- growth inhibition ([5]; at 3.7 µM): 93% (active)
- growth inhibition [5, 16]: 12%
- growth inhibition ([5]; at 11.0 µM): 98% (active)
- growth inhibition ([5]; at 33.0 µM): 92% (active)
- growth inhibition [5, 17]: 96% (active)
- growth inhibition ([5]; at 50.0 µM): 85.7% (active)
- growth inhibition ([5]; at 100.0 µM): 91% (active)
- growth inhibition ([6]; at 1.2 µM): 67%
- growth inhibition ([6]; at 3.7 µM): 98% (active)
- growth inhibition [6, 16]: 16%
- growth inhibition ([6]; at 11.0 µM): 99% (active)
- growth inhibition ([6]; at 33.0 µM): 96% (active)
- growth inhibition [6, 17]: 96% (active)
- growth inhibition ([6]; at 50.0 µM): 89.1% (active)
- growth inhibition ([6]; at 100.0 µM): 90% (active)
- growth inhibition ([7]; at 1.2 µM): 28%
- growth inhibition ([7]; at 3.7 µM): 90% (active)
- growth inhibition ([7]; at 11.0 µM): 99% (active)
- growth inhibition ([7]; at 33.0 µM): 97% (active)
- growth inhibition ([7]; at 100.0 µM): 94% (active)
- growth inhibition [8, 16]: 46%
- growth inhibition [8, 17]: 98% (active)
- growth inhibition ([8]; at 50.0 µM): 89.3% (active)
- growth inhibition ([9]; at 1.2 µM): 46%
- growth inhibition ([9]; at 3.7 µM): 82% (active)
- growth inhibition ([9]; at 11.0 µM): 99% (active)
- growth inhibition ([9]; at 33.0 µM): 97% (active)
- growth inhibition ([9]; at 100.0 µM): 95% (active)
- growth inhibition [10, 16]: 15%
- growth inhibition [10, 17]: 96% (active)
- growth inhibition ([10]; at 50.0 µM): 87.6% (active)
- growth inhibition ([11]; at 1.2 µM): 70% (active)
- growth inhibition ([11]; at 3.7 µM): 96% (active)
- growth inhibition [11, 16]: 92% (active)
- growth inhibition ([11]; at 11.0 µM): 99% (active)
- growth inhibition ([11]; at 33.0 µM): 95% (active)
- growth inhibition [11, 17]: 95% (active)
- growth inhibition ([11]; at 50.0 µM): 83.8% (active)
- growth inhibition ([11]; at 100.0 µM): 84% (active)
- growth inhibition ([12]; at 1.2 µM): 34%
- growth inhibition ([12]; at 3.7 µM): 89% (active)
- growth inhibition ([12]; at 11.0 µM): 99% (active)
- growth inhibition ([12]; at 33.0 µM): 97% (active)
- growth inhibition ([12]; at 100.0 µM): 90% (active)
- growth inhibition ([13]; at 1.2 µM): 34%
- growth inhibition ([13]; at 3.7 µM): 89% (active)
- growth inhibition ([13]; at 11.0 µM): 99% (active)
- growth inhibition ([13]; at 33.0 µM): 97% (active)
- growth inhibition ([13]; at 100.0 µM): 90% (active)
- growth inhibition [14, 16]: 13%
- growth inhibition [14, 17]: 96% (active)
- growth inhibition ([14]; at 50.0 µM): 89.2% (active)
- growth inhibition ([15]; at 1.2 µM): 14%
- growth inhibition ([15]; at 3.7 µM): 82% (active)
- growth inhibition ([15]; at 11.0 µM): 98% (active)
- growth inhibition ([15]; at 33.0 µM): 96% (active)
- growth inhibition ([15]; at 100.0 µM): 93% (active)
